For 13 compounds, growth results are on record in PubChem BioAssay (NCI).

This is part of a sample that, as a whole, favours compounds with a hit. Of some 83,000 tested, about 20% had one in any assay.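 Interpretation: 100, growth as untreated; towards 0, rising growth inhibition; 0, no net growth; 0 to -100, cell death. Compounds scoring below 10 were considered active.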 A number with no mark means an inactive call. Calls of active or inactive are those of the source.

Among the test systems are NCI-H23 lung; NCI-H226 lung; NCI-H322M lung; HOP-62 NSCLC; NCI-H460 lung; HOP-92 NSCLC; NCI-H522 lung; A549/ATCC NSCLC; 786-0 renal; COLO 205 colon.
What all share (assay): NCI-60 one-dose screen, 48 h (100 = growth as untreated, 0 = no growth, -100 = all killed)
Common to all, as to details: 10 µM unless noted

On to `Fc1ccc(Nc2nc(Nc3ccc(-c4nc5ccccc5[nH]4)cc3)nc(N3CCCC3)n2)cc1`, for which the growth was 75.1% in the assay with NCI-H23 lung; 79.9% in the assay on NCI-H226 lung; 96% in the assay on NCI-H322M lung; 78.6% in the assay with HOP-62 NSCLC; 70.4% in the assay on NCI-H460 lung; 64.4% with HOP-92 NSCLC. For the same compound, the growth in the assay with NCI-H522 lung is 78.8%; in the assay on A549/ATCC NSCLC, 61.2%; in the assay with 786-0 renal it was 85.2%; in the assay with COLO 205 colon, 86%.
On to `CC(=O)O[C@H]1CC[C@]2(C)[C@H]3CC=C4[C@@H]5[C@H](C)[C@@H](C)CC[C@]5(C(=O)NCCNCCNCCN)CC[C@@]4(C)[C@]3(C)CC[C@H]2C1(C)C`, for which the growth with NCI-H23 lung was 94.6%; in the assay on NCI-H226 lung, 90.5%; in the assay with NCI-H322M lung, 87.6%; in the assay on HOP-62 NSCLC, 86.2%; in the assay with NCI-H460 lung, 76.8%; in the assay with HOP-92 NSCLC, 55%. The growth in the assay with NCI-H522 lung was 87.2%; in the assay with A549/ATCC NSCLC, 73.8%; with 786-0 renal, 84.5%; in the assay with COLO 205 colon it was 72.5%.
In the case of `O=C(/C=C\c1ccc2c(c1)OCO2)/C=C/c1ccc2c(c1)OCO2`, the growth with NCI-H23 lung is 84.8%; in the assay with NCI-H226 lung it was 67.7%; in the assay on NCI-H322M lung, 99.2%; in the assay on HOP-62 NSCLC it was 91.4%; in the assay with NCI-H460 lung, 99.1%; with HOP-92 NSCLC, 87.8%. The growth with NCI-H522 lung was 97.4%; in the assay on A549/ATCC NSCLC, 92.9%; in the assay with 786-0 renal it was 64.6%; in the assay on COLO 205 colon, 110%.
For the compound `N#Cc1cnc2cc(OC[C@@H](O)CO)c(NC(=O)CC3CSSC3)cc2c1Nc1ccc(OCc2cccc(F)c2)c(Cl)c1`, the growth is -72.4% (active) in the assay with NCI-H23 lung; -65.3% (active) with NCI-H226 lung; -84.2% (active) with NCI-H322M lung; -57.1% (active) in the assay on HOP-62 NSCLC; -66.9% (active) with NCI-H460 lung; 9.97% (active) in the assay with HOP-92 NSCLC. In addition, the growth is -72.6% (active) in the assay on NCI-H522 lung, -61.8% (active) in the assay with A549/ATCC NSCLC, -31.4% (active) in the assay with 786-0 renal and -70.5% (active) with COLO 205 colon.
On to `O=C(/C=C/c1cccc(O)c1)c1ccccc1O`, for which the growth in the assay with NCI-H23 lung was 86.8%; with NCI-H226 lung, 98.2%; in the assay on NCI-H322M lung, 98.4%; in the assay on HOP-62 NSCLC, 94.4%; with NCI-H460 lung it was 88.2%; in the assay with HOP-92 NSCLC it was 68.6%. In addition, the growth in the assay with NCI-H522 lung is -37.3% (active); in the assay with A549/ATCC NSCLC it was 96.6%; with 786-0 renal, 103%; in the assay with COLO 205 colon, 104%.
`CC1=CC(=O)N(c2cccc3c(N4C(=O)C=C(C)C4=O)cccc23)C1=O`: the growth was 79.4% in the assay on NCI-H23 lung; 100% in the assay with NCI-H226 lung; 102% with NCI-H322M lung; 100% in the assay with HOP-62 NSCLC; 113% in the assay on NCI-H460 lung; 78.6% in the assay with HOP-92 NSCLC. In addition, the growth in the assay on NCI-H522 lung is -74.6% (active); in the assay with A549/ATCC NSCLC it was 96.5%; in the assay with 786-0 renal, 96.3%; with COLO 205 colon it was -45.6% (active).
For the compound `N#CC1=C(N)Oc2c(sc3c(F)cccc23)C1c1ccc(Cl)cc1` (stereo not given), the growth with NCI-H23 lung was 43.7%; in the assay on NCI-H226 lung, 74.9%; in the assay on NCI-H322M lung it was 55.1%; with HOP-62 NSCLC, 28.8%; in the assay on NCI-H460 lung, 13.1%; in the assay with HOP-92 NSCLC, 36.9%. Also, the growth with NCI-H522 lung was 6.14% (active); in the assay with A549/ATCC NSCLC, 38%; with 786-0 renal, 21.1%; with COLO 205 colon it was 38.4%.
With `CC1(C)NCCC[C@]2(C)[C@H]3CC[C@@H]4[C@H]5[C@H](C(=O)/C=C/c6ccccn6)CC[C@]5(CO)CC[C@@]4(C)[C@]3(C)CC[C@@H]12`, the growth was 72.9% in the assay with NCI-H23 lung; 85.5% in the assay with NCI-H226 lung; 86.4% with NCI-H322M lung; 77% in the assay on HOP-62 NSCLC; 25.1% with NCI-H460 lung; 35.6% in the assay on HOP-92 NSCLC. Also, the growth with NCI-H522 lung was 54.4%; in the assay on A549/ATCC NSCLC, 36.9%; with 786-0 renal, 85.4%; in the assay with COLO 205 colon, -74.3% (active).
Take `N=C(N)c1ccc(-c2ccc(-c3cc(F)cc(F)c3)o2)nc1`: the growth is 87.8% with NCI-H23 lung; 86.6% in the assay on NCI-H226 lung; 96.4% with NCI-H322M lung; 78.4% in the assay on HOP-62 NSCLC; 99.4% in the assay with NCI-H460 lung; 59% in the assay with HOP-92 NSCLC. The growth in the assay on NCI-H522 lung was 99.1%; with A549/ATCC NSCLC it was 94.8%; in the assay with 786-0 renal, 95.6%; with COLO 205 colon, 63.4%.
As to `c1ccc(C2Cc3ccccc3C2=NC2CCCCC2)cc1` (stereo not given), the growth was 98.1% in the assay on NCI-H23 lung; 100% with NCI-H226 lung; 102% in the assay with NCI-H322M lung; 113% with HOP-62 NSCLC; 116% with NCI-H460 lung; 68.4% in the assay on HOP-92 NSCLC. For the same compound, the growth is 88.8% in the assay on NCI-H522 lung, 103% in the assay on A549/ATCC NSCLC, 97.5% in the assay on 786-0 renal and 115% with COLO 205 colon.
Turning to `C=C(C)[C@@H]1CC[C@]2(C=NCCCNCCCCNCCCN)CC[C@]3(C)[C@H](CC[C@@H]4[C@@]5(C)CCCNC(C)(C)[C@@H]5CC[C@]43C)[C@@H]12`, the growth was 82.5% with NCI-H23 lung; 80.1% with NCI-H226 lung; 100% in the assay with NCI-H322M lung; 92.9% with HOP-62 NSCLC; 91.7% in the assay on NCI-H460 lung; 92.4% with HOP-92 NSCLC. For the same compound, the growth in the assay on NCI-H522 lung is 99.6%; in the assay with A549/ATCC NSCLC, 88.8%; in the assay on 786-0 renal, 107%; in the assay on COLO 205 colon it was 79.1%.
As to `Oc1ccc(Nc2ccccc2)cc1`, the growth in the assay on NCI-H23 lung was 86%; in the assay on NCI-H226 lung, 92.6%; in the assay on NCI-H322M lung, 77.7%; in the assay on HOP-62 NSCLC, 104%; in the assay on NCI-H460 lung, 92.5%; with HOP-92 NSCLC, 119%. In addition, the growth in the assay on NCI-H522 lung is 92.2%; in the assay on A549/ATCC NSCLC, 111%; with 786-0 renal, 97.8%; in the assay with COLO 205 colon, 109%.
In the case of `Cc1ccc(S(=O)(=O)Nc2ccc(-c3cc(-c4cccc(F)c4)c(C#N)c(=O)[nH]3)cc2)cc1`, the growth in the assay on NCI-H23 lung is 87.7%; in the assay with NCI-H226 lung, 79.6%; with NCI-H322M lung, 90%; in the assay on HOP-62 NSCLC, 92.3%; in the assay with NCI-H460 lung it was 98.2%; in the assay on HOP-92 NSCLC, 72.9%. In addition, the growth was 87.2% with NCI-H522 lung, 68.2% in the assay on A549/ATCC NSCLC, 102% with 786-0 renal and 115% in the assay on COLO 205 colon.
